# Laboratory results as given in PubChem BioAssay AID1053118 (Broad Institute, 2014).
# Measured potencies and affinities stand elsewhere. Calls of active or inactive are those of the source.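 How the source made its calls: active means fitted half-maximal concentration for ATP signal loss at most twice the top valid dose; inconclusive means flat curve between -70 and -30%, or an invalid fit; inactive means flat within ±30%, wrong direction, or potency past limit.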
# Experiment: HepG2 cell cytotoxicity, dose response, cytotoxicity control, cherry-picks, set 5 (AID 1053118);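 further: 0% = neutral control wells and -100% = mitoxantrone positive control wells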
# Details: HepG2 viability, ATP luminescence, 72 h; series mostly up to 26 µM; activity change, negative = cytotoxicity: at the top concentration
row,Structure (SMILES),"activity change, negative = cytotoxicity"
1,C[C@H](O)C#Cc1ccc2c(c1)O[C@H](CN(C)C)[C@@H](C)CN([C@@H](C)CO)S2(=O)=O,1.62% (inactive)
2,N#C[C@@H]1[C@@H](c2ccccc2C2=CCCCC2)[C@H](CO)N1S(=O)(=O)c1ccccc1,-11.6% (inactive)
3,Cc1ccc(S(=O)(=O)N2CC[C@H]3[C@H](CO)Nc4ccc(-c5cccc(C(=O)N(C)C)c5)cc4[C@H]32)cc1,-0.705% (inactive)
4,C[C@H](O)C#Cc1ccc2c(c1)O[C@H](CN(C)C)[C@@H](C)CN([C@H](C)CO)S2(=O)=O,-5.83% (inactive)
5,Cc1cccc(NC(=O)c2ccc(S(=O)(=O)N3CCCCC3)cc2)n1,20.9% (inactive)
6,C[C@@H]1CN([C@@H](C)CO)C(=O)c2cc(NC(=O)C3CCCCC3)ccc2O[C@H]1CN(C)Cc1ccc(-c2ccccc2)cc1,-0.237% (inactive)
7,CN1CCN(C(=O)c2cccc(-c3cnc4cnc(-c5ccccc5Oc5ccccc5)cn34)c2)CC1,15% [at 8 µM] (inactive)
8,COC(=O)C[C@@H]1CC[C@H]2[C@H](COc3ccc(NC(=O)Cc4cccs4)cc3C(=O)N2C)O1,3.43% [at 23.5 µM] (inactive)
9,CC(C)CNC(=O)c1coc(=O)c(Br)c1,6.5% (inactive)
10,C[C@@H]1CN([C@@H](C)CO)C(=O)c2cc(-c3ccccc3)cnc2O[C@@H]1CN(C)Cc1ccccc1,-12.5% (inactive)
11,C[C@H](O)C#Cc1ccc2c(c1)O[C@@H](CN(C)C)[C@H](C)CN([C@@H](C)CO)S2(=O)=O,4.59% (inactive)
12,COc1ncccc1C(=O)NC1CCCc2c1cnn2-c1ccc(C)c(C)c1 (stereo unspecified),11.9% (inactive)
13,Nc1c(C(=O)NCc2ccco2)nnn1Cc1ccccc1,-25.9% (inactive)
14,CCCc1cc(C(=O)OC)c(NC(=O)CCC(=O)O)s1,-20.8% (inactive)
15,C[C@@H]1CN([C@@H](C)CO)C(=O)c2cc(NC(=O)CCCN(C)C)ccc2O[C@H]1CN(C)Cc1ccc(-c2ccccc2)cc1,-13.7% (inactive)
16,Cc1cccc(NC(=O)Nc2ccc(S(=O)(=O)Nc3onc(C)c3C)cc2)c1,-16.9% (inactive)
17,Cc1ccc(Nc2nnc(SCc3ccccc3)s2)cc1,9.81% (inactive)
18,C[C@H](CO)N1C[C@H](C)[C@@H](CN(C)Cc2ccc(-c3ccccc3)cc2)Oc2ccc(NC(=O)C3CCCCC3)cc2C1=O,-13.4% (inactive)

row,Structure (SMILES),"activity change, negative = cytotoxicity"
1,COC(=O)C[C@H]1CC[C@@H]2[C@@H](COc3ccc(NC(=O)Cc4cccs4)cc3C(=O)N2C)O1,-5.57% (inactive)
2,CCOC(=O)c1cnc(SCc2nc(N)nc(Nc3ccc(OC)cc3)n2)nc1N,22.1% (inactive)
3,N#C[C@@H]1[C@H](c2ccccc2C2=CCCCC2)[C@H](CO)N1S(=O)(=O)c1ccccc1,-7.49% (inactive)
4,Cc1ccc(S(=O)(=O)N2CC[C@@H]3[C@H](CO)Nc4ccc(-c5cccc(C(=O)N(C)C)c5)cc4[C@@H]32)cc1,-21.2% (inactive)
5,CC(C)(C)[S@@](=O)N1Cc2cc(C(=O)NCc3ccccc3F)nc(-c3cccc(-c4cncnc4)c3)c2[C@H]1CCO,4.18% (inactive)
6,COCC(=O)Nc1ccc2c(c1)C(=O)N(C)[C@@H]1CC[C@H](CC(=O)NCc3ccccc3Cl)O[C@@H]1CO2,-1.66% (inactive)
7,CCCCNC(=O)Nc1nc2ccc(CC)cc2s1,-15% (inactive)
8,CN(C)c1ccc(-c2ccnc3c2CC(C)(C(=O)NCC2CC2)O3)cc1 (stereo unspecified),-10.6% (inactive)
9,Cn1cnc(S(=O)(=O)N2CCN(c3ccccc3)CC2)c1,-33.2% (inactive)
10,Cc1cc(C)n2ncc(C(=O)NCc3ccc(Cl)cc3)c2n1,-17.4% (inactive)
11,COc1ccc(-c2oc3ncnc(NCCCN4CCOCC4)c3c2-c2ccc(OC)cc2)cc1,19.9% (inactive)
12,N#C[C@@H]1[C@@H](c2ccccc2C2=CCCCC2)[C@@H](CO)N1S(=O)(=O)c1ccccc1,-16.8% [at 23.5 µM] (inactive)
13,CCN1CCN(C(c2ccccc2)c2nnnn2Cc2ccccc2)CC1 (stereo unspecified),-27.1% (inactive)
14,CC(C)(C)[S@@](=O)N1Cc2cc(C(=O)NCc3ccccc3F)nc(-c3cccc(-c4ccncc4)c3)c2[C@H]1CCO,-5.5% (inactive)
15,C[C@H](CO)N1C[C@H](C)[C@H](CN(C)Cc2ccccc2)Oc2ncc(-c3ccccc3)cc2C1=O,-12.3% (inactive)
16,COc1ccccc1N(CC(=O)N(CC(C)C)CC(C)C)S(=O)(=O)c1cccs1,16.9% (inactive)
17,COCC(=O)Nc1ccc2c(c1)C(=O)N(C)[C@H]1CC[C@@H](CC(=O)NCc3ccccc3Cl)O[C@H]1CO2,-14% (inactive)
18,Cc1ccc(S(=O)(=O)N2CC3(C)CN(S(=O)(=O)c4ccc(C)cc4)CC(C)(C2)C3=O)cc1,-20.6% (inactive)
